Assay outcomes: PubChem, National Center for Advancing Translational Sciences (NCATS)
KB-V1 cytotox: KB-V1 MDR subline cytotoxicity; Potency, µM (titrated, usually from 46.1 µM), actives largely listed as cytotoxic; KB-V1 MDR cells viability, CellTiter-Glo, 72 h; AID 1347076; 400,000 compounds, 3.4% hits; also: % is scaled to controls: 0 for no effect and ±100 for the full control effect; nearly all actives have a fitted effect of over 60% in size
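Cytotoxicity toward P-gp-expressing KB-V1 cells was determined as loss of CellTiter-Glo luminescence after 72 h at 37 degrees C. Compounds were tested in quantitative HTS format across a concentration range, with curves fitted to normalized data.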
HT1080NT lethal: kills 2HG-producing HT-1080-NT fibrosarcoma cells. Potency, µM (highest dose often 46.1 µM), inactives show at the highest dose activity, negative = less viability, hits mostly cytotoxic. HT-1080-NT fibrosarcoma viability, CellTiter-Glo ATP luminescence, 48 h. 360,000 compounds, 1.6% hits;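 also: NT is the 2HG producing partner of a matched IDH1 knockdown line; 0% = DMSO-treated cells and -100% = media-only wells without cells; nearly all actives have a fitted effect of over 55% in size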
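Read-out is CellTiter-Glo luminescence after 10 minutes at room temperature, following 48 hours' compound treatment of HT-1080-NT cells (750 cells/well, RPMI, 5% FBS, 37 degrees C).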
KB-3-1 tox: kills parental KB-3-1 adenocarcinoma cells; Potency, µM (top dose mostly 46.1 µM), hits mostly cytotoxic; AID 1347075; KB-3-1 viability, CellTiter-Glo ATP luminescence, 72 h; 400,000 compounds, 1.4% hits; also: % is scaled to controls: 0 for no effect and ±100 for the full control effect; nearly all actives have a fitted effect of over 60% in size
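Cytotoxicity measured as CellTiter-Glo luminescence after 72 h at 37 C. Compound titrations were pinned onto drug-naive KB-3-1 parental adenocarcinoma cells grown in DMEM with 10% FBS, and normalized data fitted to concentration-response curves.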
HT1080 IDH1KD tx: HT-1080 IDH1 knockdown cell toxicity (counter line). HT-1080 IDH1 knockdown viability, ATP luminescence, 48 h. Potency, µM (top dose mostly 46.1 µM), inactives show at the top dose activity, negative = toxicity, most hits filed as cytotoxic. 360,000 compounds, 2% hits. AID 686971;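 also: 0% = DMSO wells and -100% = cell-free medium wells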
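IDH1KD HT-1080 cells, 750/well, RPMI + 5% FBS; compound pinned after 2 h settling; 48 h, 37 °C; CellTiter-Glo luminescence; % activity normalised to DMSO and no-cell wells; curves fitted, classed by r2 and efficacy.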
MCF10A rerep: induces DNA re-replication in MCF 10a normal breast cells; 350,000 compounds, 2.9% hits; AID 624296; Potency, µM (doses to about 46.1 µM), inactives show at the top dose activity, positive = re-replication, hits mostly activators; MCF 10A DNA re-replication, Hoechst nuclear intensity, 48 h; also: % of control where 0% means no effect; nearly all actives have a fitted effect of over 50% in size
SW480 rereplic: DNA re-replication induction in SW480 cells; SW480 DNA re-replication, Hoechst DNA content imaging, 48 h; Potency, µM (series often up to 46.1 µM), without a hit: at the top dose re-replication activation, hits mostly activators; 340,000 compounds, 1.8% hits; also: % of control where 0% means no effect; nearly all actives have a fitted effect of over 55% in size
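Hoechst fluorescence of nuclei (405 nm excitation, 500-530 nm emission) measured by plate-scanning imager after 48 hr compound exposure at 37 C; re-replication scored as increased number of nuclei with elevated intensity.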
* hit, by the source's call; i = inactive; ? = inconclusive; nt = no result given; ! = repeats disagree; [ ] = dose if it differs, or a comment. An excerpt weighted towards active compounds, which were near 8% of everything screened. Calls follow the shape of the dose curve; as a rule, active = well fitted curve in the direction sought with a large enough effect; inconclusive = small, poorly fitted or top-dose-only effect, or another doubt; inactive = no such curve, though single readings can be large; an effect the other way counts as inactive or inconclusive. Potency is read from the fitted curve at half-maximal effect.

SMILES | KB-V1 cytotox | HT1080NT lethal | KB-3-1 tox | HT1080 IDH1KD tx | MCF10A rerep | SW480 rereplic
COC(=O)[C@@H](Cc1ccccc1)N(Cc1ccccc1)S(=O)(=O)N(Cc1ccccc1)[C@H](Cc1ccccc1)C(=O)OC | ? | -1% | ? | -1% | ? | -6%[9.22 µM]
CCOc1c(Cl)cc(CNCCc2c[nH]c3ccccc23)cc1OC | 21µM* | ? | ? | -8% | 18µM* | ?
CN(C)c1ccc(/C=C/C=C/c2sc3ccccc3[n+]2C)cc1 | i | 21µM* | 10µM* | ? | -1% | 12%
Cc1ccc(C(=O)Nc2ccc(Cl)cc2C(=O)c2ccccc2)cc1 | 21µM* | 10% | i | -6% | 3% | 9%
CCC(C)(S(=O)(=O)CC)S(=O)(=O)CC | nt | nt | nt | nt | 4% | 7%
NC(N)=Nc1ccc2[nH]c3c(c2c1)C[C@@]1(O)[C@H]2Cc4ccc(O)c5c4[C@@]1(CCN2CC1CC1)[C@H]3O5 | i | 15µM* | ? | 16µM* | ? | ?
CCCCOc1nc2ccccc2c(=O)n1-c1ccccc1 | 16µM* | 13% | i | 9% | ? | 1%
O=C(CSc1nc(-c2ccc(Cl)cc2)[nH]c(=O)n1)Nc1cccc(Cl)c1 | i | -8% | i | -20% | ? | -55%
C=CCN1C(=O)C2(C(C(=O)OC)=C(N)Oc3c2c(=O)oc2ccccc32)c2ccccc21 (configuration not stated) | i | nt | ? | nt | nt | nt
CCNC(=O)O/N=C(\C)c1sc(-c2ccc(Cl)cc2)nc1C | i | -4% | i | -13% | ? | -1%
O=C1NC(=O)C(Cc2ccccc2)(Cc2ccccc2)C(=O)N1Cc1ccccc1 | 16µM* | ? | ? | ? | ? | ?
CC(Cc1ccccc1)N(C)C (configuration not stated) | nt | nt | nt | nt | -4% | -3%
COc1ccc(/C=C/C=C2C(=O)NC(=S)NC2=O)cc1 | ? | 2% | ? | -4% | 5.8µM* | 16µM*
c1ccc(CCN2CCCC2)cc1 | i | nt | i | nt | nt | nt
CCCCCc1cc(O)c2c(c1)OC(C)(C)C1CC=C(C)CC21 (configuration not stated) | nt | nt | nt | nt | 7.5µM* | ?
C[C@]12CC[C@H](O)CC1=CCC1C2CC[C@@]2(C)C1C[C@@H](O)[C@@H]2O (some centres not stated) | i | 4% | i | 3% | 0% | 4%
CCOc1cc(CNCCc2c[nH]c3ccccc23)cc(Cl)c1OCC | ? | ? | ? | ? | 31% | ?
O=c1c2ccccc2nc(/C=C/c2ccc(O)cc2)n1-c1ccc(O)cc1 | i | -10% | i | -7% | 23µM* | 21%
CCN(CC)C(=O)c1c(C)[nH]c(=S)c(C#N)c1-c1ccco1 | i | 10% | i | 8% | ? | ?
N#CC(C#N)=NNc1ccc(-n2ccc(C(F)(F)F)n2)cc1 | i | ? | ? | 4.6µM* | ? | ?
O=C(Nc1ccccc1C(F)(F)F)c1cccn(Cc2ccccc2)c1=O | i | nt | i | nt | nt | nt
Cc1ccccc1-n1nc(C)c2c1NC(=O)CSC2c1ccccc1C(F)(F)F (configuration not stated) | i | nt | ? | nt | nt | nt
c1ccc(-c2ccc(C(c3ccccc3)n3ccnc3)cc2)cc1 (configuration not stated) | ? | ? | i | ? | 10µM* | ?
CC(C)(C)NCC1(CO)SC(N)=NC1=O (configuration not stated) | i | -4% | i | 0% | 21µM* | ?
COC(/C(C)=C/C=C/C(C)=C/c1coc(C)n1)C(C)C1CC(O)C2(C)OC2C=CC(C)C2CC(CC(=O)O2)CC2OC2C(=O)O1 (configuration not stated) | i | 0.013µM* | ? | ? | ? | ?
CCCNS(=O)(=O)c1ccc(OCC(=O)N2CCN(Cc3ccc4c(c3)OCO4)CC2)c(C)c1 | i | 12µM* | i | ? | 18% | 21%
